# Measurements taken from ChEMBL document CHEMBL5606460, “ASAP - DENV-2 NS2B-NS3 protease fluorescence single point” (2024).
# Screen size: about 2,000 compounds; about 110 (5.5%) showed an effect of 50% or more. This excerpt belongs to a sample that is enriched for strong results. Residues, ends and D or L forms follow the SMILES beside them. *: point of attachment. pNA = O=[N+]([O-])c1ccc(N*)cc1; Boc = CC(C)(C)OC(=O)*
# Molecular target: Genome polyprotein (dengue virus type 2) (UniProt P29990)
# [1] = Thailand/16681/1984, Concentration 25.0 uM, Number of replicates 1.0
structure (smiles),measurement,setting,value
CC(C)Nc1nc2cc(NCc3cccc(C(N)=O)c3)ccc2[nH]1,inhibition,"Thailand/16681/1984, Concentration 49.5 uM, Number of replicates 2.0, Standard deviation 0.023235641877752903 %",-0.517%
same,inhibition,"Thailand/16681/1984, Concentration 99.01 uM, Number of replicates 2.0, Standard deviation 0.06423980503181957 %",1.24%
same,inhibition,"Thailand/16681/1984, Concentration 198.0 uM, Number of replicates 2.0, Standard deviation 0.8255495407458023 %",3.31%
CSCC[C@H](NC(=O)OC(C)(C)C)C(=O)N1CCC[C@H]1C(=O)Nc1ccc([N+](=O)[O-])cc1 (Boc-Met-Pro-pNA),inhibition,"Thailand/16681/1984, Concentration 49.5 uM, Number of replicates 2.0, Standard deviation 0.6934296230825803 %",10.3%
same,inhibition,"Thailand/16681/1984, Concentration 99.01 uM, Number of replicates 2.0, Standard deviation 0.4989876662884813 %",17.1%
same,inhibition,"Thailand/16681/1984, Concentration 198.0 uM, Number of replicates 2.0, Standard deviation 0.32485037523299065 %",29.3%
CNC(=O)C1CCC(Nc2nc(Cl)cc3c(F)cccc23)CC1 (centres undefined),inhibition,"Thailand/16681/1984, Concentration 49.95 uM, Number of replicates 2.0, Standard deviation 5.365912193998162 %",-9.93%
C[C@@H](NC(=O)C1CCN(c2ccc(C=O)cc2)CC1)c1ccc2ccccc2c1,inhibition,[1],1.94%
Cc1nn(C)nc1-c1nn(C)cc1NC(=O)c1ccccc1C(F)(F)F,inhibition,"Thailand/16681/1984, Concentration 49.5 uM, Number of replicates 2.0, Standard deviation 2.7709187614774393 %",-3.06%
same,inhibition,"Thailand/16681/1984, Concentration 99.01 uM, Number of replicates 2.0, Standard deviation 2.812620033505876 %",-2.31%
same,inhibition,"Thailand/16681/1984, Concentration 198.0 uM, Number of replicates 2.0, Standard deviation 2.009504923047635 %",-2.5%
O=Cc1ccc(N2CCC(C(=O)N3CCCCC[C@H]3c3ccco3)CC2)cc1,inhibition,[1],13.4%
Cn1oc(C(=O)Nc2cc(Cl)cc(C(=O)NC(C)(C)CO)c2)cc1=O,inhibition,"Thailand/16681/1984, Concentration 49.5 uM, Number of replicates 2.0, Standard deviation 0.8141956117621647 %",-0.341%
same,inhibition,"Thailand/16681/1984, Concentration 99.01 uM, Number of replicates 2.0, Standard deviation 1.5201786631370027 %",0.297%
same,inhibition,"Thailand/16681/1984, Concentration 198.0 uM, Number of replicates 2.0, Standard deviation 2.6564108106217375 %",1.39%
C[C@@H](O)CNC(=O)c1cc(Cl)ccc1NS(=O)(=O)c1ccc(Oc2ccccc2Cl)cc1,inhibition,"Thailand/16681/1984, Concentration 49.5 uM, Number of replicates 2.0, Standard deviation 1.4145601780552486 %",30.4%
same,inhibition,"Thailand/16681/1984, Concentration 99.01 uM, Number of replicates 2.0, Standard deviation 0.06674442365142796 %",75.7%
same,inhibition,"Thailand/16681/1984, Concentration 198.0 uM, Number of replicates 2.0, Standard deviation 0.019135343573522066 %",67%
O=Cc1ccc(N2CCC(C(=O)Nc3ncc(C(F)(F)F)cc3Cl)CC2)cc1,inhibition,[1],11.8%
Cc1cc(CO)c2cccc(Cc3ccccc3C(=O)NCCc3ncc[nH]3)c2n1,inhibition,"Thailand/16681/1984, Concentration 49.95 uM, Number of replicates 2.0, Standard deviation 0.3032711887954129 %",14.1%
same,inhibition,"Thailand/16681/1984, Concentration 99.9 uM, Number of replicates 2.0, Standard deviation 0.18110062477906652 %",34.2%
Cc1cc(N)cc(CNc2cccc3c(CO)cc(C)nc23)c1,inhibition,"Thailand/16681/1984, Concentration 49.95 uM, Number of replicates 2.0, Standard deviation 2.268676515546947 %",34.9%
same,inhibition,"Thailand/16681/1984, Concentration 99.9 uM, Number of replicates 2.0, Standard deviation 1.0884002159453274 %",63.5%
Cc1cc(CO)c2cccc(CC(=O)NCc3ccc(C(N)=O)cc3)c2n1,inhibition,"Thailand/16681/1984, Concentration 49.95 uM, Number of replicates 2.0, Standard deviation 0.824600056542549 %",-4.43%
same,inhibition,"Thailand/16681/1984, Concentration 99.9 uM, Number of replicates 2.0, Standard deviation 0.5940444883081935 %",2.19%
Cc1cc(CO)c2cccc(NCc3ccc(C(N)=O)cc3)c2n1,inhibition,"Thailand/16681/1984, Concentration 49.95 uM, Number of replicates 2.0, Standard deviation 1.5291755401543807 %",1.6%
same,inhibition,"Thailand/16681/1984, Concentration 99.9 uM, Number of replicates 2.0, Standard deviation 0.4954793626184345 %",6.67%
Cc1cc(CO)c2cccc(Cc3cccc(C(=O)NCc4c(C)noc4C)c3)c2n1,inhibition,"Thailand/16681/1984, Concentration 49.95 uM, Number of replicates 2.0, Standard deviation 0.7006856245222158 %",1.58%
same,inhibition,"Thailand/16681/1984, Concentration 99.9 uM, Number of replicates 2.0, Standard deviation 0.008623919554905093 %",5.27%
Cc1cc(CO)c2cccc(CC(=O)NCCc3ncc[nH]3)c2n1,inhibition,"Thailand/16681/1984, Concentration 49.95 uM, Number of replicates 2.0, Standard deviation 0.7345959673097169 %",39.1%
same,inhibition,"Thailand/16681/1984, Concentration 99.9 uM, Number of replicates 2.0, Standard deviation 0.015925439590932376 %",77.7%
Cc1cc(CO)c2cccc(NCc3ccc(S(N)(=O)=O)cc3)c2n1,inhibition,"Thailand/16681/1984, Concentration 49.95 uM, Number of replicates 2.0, Standard deviation 1.2377055953825635 %",8.26%
same,inhibition,"Thailand/16681/1984, Concentration 99.9 uM, Number of replicates 2.0, Standard deviation 1.691711110367126 %",17.2%
Cc1cc(CO)c2cccc(CC(=O)NCC(N)=O)c2n1,inhibition,"Thailand/16681/1984, Concentration 49.95 uM, Number of replicates 2.0, Standard deviation 1.3653333333441007 %",-7.85%
same,inhibition,"Thailand/16681/1984, Concentration 99.9 uM, Number of replicates 2.0, Standard deviation 0.5261932884148693 %",-6.61%
Cc1cc(CO)c2cccc(Cc3cccc(C(=O)NCCc4ncc[nH]4)c3)c2n1,inhibition,"Thailand/16681/1984, Concentration 49.95 uM, Number of replicates 2.0, Standard deviation 2.0725920117726813 %",-4.03%
same,inhibition,"Thailand/16681/1984, Concentration 99.9 uM, Number of replicates 2.0, Standard deviation 0.8997522707097182 %",1.59%
Cc1cc(N)cc(CNC(=O)c2cccc(Cc3cccc4c(CO)cc(C)nc34)c2)c1,inhibition,"Thailand/16681/1984, Concentration 49.95 uM, Number of replicates 2.0, Standard deviation 0.2659014326821377 %",29.9%
same,inhibition,"Thailand/16681/1984, Concentration 99.9 uM, Number of replicates 2.0, Standard deviation 1.3431613936290656 %",54.9%
Cc1cc(N)cc(CNC(=O)Cc2cccc3c(CO)cc(C)nc23)c1,inhibition,"Thailand/16681/1984, Concentration 49.95 uM, Number of replicates 2.0, Standard deviation 0.21775017554498763 %",39.7%
same,inhibition,"Thailand/16681/1984, Concentration 99.9 uM, Number of replicates 2.0, Standard deviation 1.7887257377938661 %",61.7%
Cc1cc(CO)c2cccc(Cc3cccc(C(=O)NCc4ccc(C(N)=O)cc4)c3)c2n1,inhibition,"Thailand/16681/1984, Concentration 49.95 uM, Number of replicates 2.0, Standard deviation 1.5788782649320652 %",-6.46%
same,inhibition,"Thailand/16681/1984, Concentration 99.9 uM, Number of replicates 2.0, Standard deviation 2.3363374645660926 %",-3.45%
CSCC[C@H](NC(=O)OC(C)(C)C)C(=O)N1CCC[C@H]1C(=O)Nc1ccc(CN)cc1,inhibition,"Thailand/16681/1984, Concentration 49.5 uM, Number of replicates 2.0, Standard deviation 0.5873455681071067 %",0.345%
same,inhibition,"Thailand/16681/1984, Concentration 99.01 uM, Number of replicates 2.0, Standard deviation 0.9875045381203101 %",1.56%
same,inhibition,"Thailand/16681/1984, Concentration 198.0 uM, Number of replicates 2.0, Standard deviation 0.49996007837732465 %",2.5%
CCc1nc(CNC(=O)[C@]2(c3ccc(F)cc3)CCCNC2)n[nH]1,inhibition,"Thailand/16681/1984, Concentration 49.5 uM, Number of replicates 2.0, Standard deviation 0.49799700461423274 %",-1.23%
same,inhibition,"Thailand/16681/1984, Concentration 99.01 uM, Number of replicates 2.0, Standard deviation 0.6482125452450617 %",-1.25%
same,inhibition,"Thailand/16681/1984, Concentration 198.0 uM, Number of replicates 2.0, Standard deviation 1.0139545093997464 %",-1.41%
